From PubChem BioAssay (NCATS) come the findings set out here.

Records with an inconclusive call do not appear. Calls of active or inactive are those of the source. Unless noted, the call rests on the fitted dose curve; in most records, active means well fitted curve in the direction sought with a large enough effect; inconclusive means small, poorly fitted or top-dose-only effect, or another doubt; inactive means no such curve, though single readings can be large; an effect the other way counts as inactive or inconclusive.

Assay [1] addresses Thyrotropin-releasing hormone receptor (Homo sapiens) (UniProt P34981). Kind of assay: qHTS for Small Molecule Agonists and Allosteric Enhancers of Human TRH Receptor: Validation Screen for Agonists (AID 493127;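 active means calcium activation more than 3 SD above the typical response in the agonist read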;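 further: intracellular calcium rise by fluo-8 fluorescence before TRH EC20 addition; 0% is about no effect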). The note with it: TRH receptor agonist cell assay; at 2 µM; stronger effect = higher value. The gist of the method:
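Cells 2000/well, 10% FCS, 18 h 33.5C/5% CO2 → fluo-8 Ca dye, RT 30 min–1.5 h → FDSS baseline 10 × 1 s → compound added → 230 cycles (1 s/cycle) agonist mode. TRH controls.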

A short description of assay [2]: Nrf2 qHTS screen for inhibitors: Validation (AID 493153; active means well fitted inhibition curve with a large enough effect in the main read-out, with a control signal flat, not every such curve was filed as active). The note with it: A549 ARE-Fluc reporter, 18-24 h; Potency: luciferase luminescence; viability change: measured here: cytotoxicity max response; luciferase luminescence, at 46.1 µM (top of the series). An outline of the steps: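 Luminescence from an ARE-firefly luciferase reporter in A549 cells gives Nrf2 inhibition; an earlier CellTiter-Fluor fluorescent read flags cytotoxicity. Cells in 5% FBS OPTI-MEM received compound dilution series for 18-24 h at 37°C.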

Assay [3] is described as follows: qHTS for Inhibitors of Cell Surface uPA Generation: Validation Assay (AID 493164). Further: 0% is about no effect. Conditions: mouse cells, plasminogen activation; series mostly up to 38.3 µM. The gist of the method: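 RAW 264.7 cells (4000/well) were plated overnight, then exposed for 18 h at 37 C, 5% CO2 to compounds in a 7-point 1:5 titration (2.45 nM–38.3 uM final). Intracellular ATP was read by ATP-Lite luminescence.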

The target in assay [4] is Galactokinase (Homo sapiens) (UniProt P51570). Kind of assay: qHTS Validation Assay for Inhibitors of Human Galactokinase (GALK) (AID 493189). Further: 0% is about no effect. Conditions: purified human GALK enzyme activity, qHTS 7-point titration; series mostly up to 57.5 µM. The gist of the method: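 5 nM GALK / 100 uM galactose / 35 uM ATP, 20 mM HEPES pH8.0, 5 mM MgCl2, 60 mM NaCl, 1 mM DTT, 0.01% BSA (final). RT 1 h; Kinase-Glo Plus luminescence.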

Assay [5] can be described thus: Validation screen for small molecules that induce DNA re-replication in SW480 colon adenocarcinoma cells (AID 504364). Further: 0% is about no effect. Conditions: DNA re-replication phenotype (high-content imaging); series mostly up to 46.1 µM. An outline of the steps:
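250 cells/well; compound pinned in; 48 hr, 37 C, 5% CO2; Hoechst added, 40 min; nuclear fluorescence imaged, 405 ex / 500-530 em; re-replication scored as increase in high-intensity nuclei.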

Assay [6] addresses Peptidyl-prolyl cis-trans isomerase NIMA-interacting 1 (Homo sapiens) (UniProt Q13526). Kind of assay: qHTS Validation Assay to Find Inhibitors of Pin1 (AID 504536; active means well fitted inhibition curve with a large enough effect in the polarisation, with a control signal flat, not every such curve was filed as active; the % refers to the polarisation;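 further: 0% = full Pin1 enzyme wells and -100% = no-enzyme wells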). Conditions: Pin1 fluorescence polarization peptide binding assay; series mostly up to 57.5 µM. An outline of the steps: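 Fluorescence polarization competition: compounds (titration) displace HiFluor-488-labeled Pin1-1b peptide from Pin1 (0.3 uM final) in pH 7.5 HEPES buffer with DTT, 10 min at room temperature; %Activity normalized to no-enzyme wells, curves fitted.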

The target in assay [7] is Phosphoglycerate kinase, glycosomal (Trypanosoma brucei brucei) (UniProt P07378). Kind of assay: qHTS Validation Assay to Find Inhibitors of Phosphoglycerate Kinase (AID 504547).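 Further: control wells lack PGK and mark full inhibition.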 Conditions: enzymatic PGK inhibition, coupled luminescence read-out; series mostly up to 57.5 µM. An outline of the steps: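 PGK activity was coupled to GAPDH (100nM final), which generates the unstable substrate 1,3-bisphosphoglycerate in-well. Reactions ran 60 minutes at room temperature in 100mM TEA pH 7.6, 5mM MgCl2, 0.01% Tween-20, then Kinase-Glo Plus luminescence was read.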

Assay [8] concerns the target phosphoglycerate mutase (Leishmania major) (UniProt Q4Q090). Kind of assay: qHTS Validation Assay to Find Inhibitors of Phosphoglycerate Mutase (AID 504548). Further: on the % scale 0 is the no-effect control and ±100 the full control effect. The note with it: biochemical enzyme activity; series mostly up to 57.5 µM. The gist of the method: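 Lm PGAM 1.25nM final; 100 mM TEA pH 7.6, 5 mM MgCl2, 0.01% Tween-20; 45 min RT; Kinase-GloPlus, 10 min; end-point luminescence. Enzyme-free wells as negative controls.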

Assay [9] concerns the target Ubiquitin carboxyl-terminal hydrolase 1 (Homo sapiens) (UniProt O94782). The assay is described as follows: Inhibitors of USP1/UAF1: Pilot qHTS (AID 504865).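 Further: rhodamine fluorescence freed from ubiquitin-rhodamine substrate followed over time; top concentration of the series differs between compounds; on the % scale 0 is the no-effect control and ±100 the full control effect; nearly all actives have a fitted effect of over 35% in size.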 Conditions: purified USP1/UAF1, Ub-rhodamine cleavage fluorescence; series mostly up to 114 µM. An outline of the steps: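 In 50mM HEPES pH 7.8 containing 0.5mM EDTA, 1mM TCEP, 0.1 mg/ml BSA and 0.01% Tween-20, 1nM USP1/UAF1 is exposed to compound for 15 min, then Ub-Rho (150nM final) is added and fluorescence is read over time.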

A short description of assay [10]: qHTS for Inhibitors of ATXN expression: Validation (AID 588378). Further: nearly all actives have a fitted effect of over 75% in size. Further: potency means the concentration at half of the fitted maximal effect. The note with it: cell-based ATXN2 expression reporter assay, luminescence; series mostly up to 57.1 µM. The gist of the method: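 Compounds were pinned onto attached HEK293 cells carrying an ATXN2-firefly luciferase construct and incubated 24 hrs at 37 degrees C. Each well then received a fluorescent viability reagent followed by luciferase substrate for end-point luminescence.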

Assay [11] in a line: qHTS for Inhibitors of ATXN expression: Validation of Cytotoxic Assay (AID 588349). Further: on the % scale 0 is the no-effect control and ±100 the full control effect. Conditions: cytotoxicity counter-screen for ATXN expression inhibitors, cell viability; series mostly up to 57.1 µM. The gist of the method:
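Read-out: ATP-based luminescence (CellTiter Glo) reflecting viability of HEK293 cells after 72 hr incubation at 37 degrees C with a concentration series of each compound.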

Sequence of Galactokinase (Homo sapiens) (P51570 whole entry, looked up): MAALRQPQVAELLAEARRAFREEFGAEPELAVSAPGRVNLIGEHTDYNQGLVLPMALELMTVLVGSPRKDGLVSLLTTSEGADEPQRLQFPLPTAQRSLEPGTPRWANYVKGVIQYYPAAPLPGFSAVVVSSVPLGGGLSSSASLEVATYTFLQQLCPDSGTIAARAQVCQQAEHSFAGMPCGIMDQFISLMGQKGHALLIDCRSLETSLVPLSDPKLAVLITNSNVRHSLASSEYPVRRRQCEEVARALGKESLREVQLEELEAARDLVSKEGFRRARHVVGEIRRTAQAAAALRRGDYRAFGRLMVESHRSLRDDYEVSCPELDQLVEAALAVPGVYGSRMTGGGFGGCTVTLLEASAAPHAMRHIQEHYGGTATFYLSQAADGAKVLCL
Sequence of Phosphoglycerate kinase, glycosomal (Trypanosoma brucei brucei) (P07378 whole entry, looked up): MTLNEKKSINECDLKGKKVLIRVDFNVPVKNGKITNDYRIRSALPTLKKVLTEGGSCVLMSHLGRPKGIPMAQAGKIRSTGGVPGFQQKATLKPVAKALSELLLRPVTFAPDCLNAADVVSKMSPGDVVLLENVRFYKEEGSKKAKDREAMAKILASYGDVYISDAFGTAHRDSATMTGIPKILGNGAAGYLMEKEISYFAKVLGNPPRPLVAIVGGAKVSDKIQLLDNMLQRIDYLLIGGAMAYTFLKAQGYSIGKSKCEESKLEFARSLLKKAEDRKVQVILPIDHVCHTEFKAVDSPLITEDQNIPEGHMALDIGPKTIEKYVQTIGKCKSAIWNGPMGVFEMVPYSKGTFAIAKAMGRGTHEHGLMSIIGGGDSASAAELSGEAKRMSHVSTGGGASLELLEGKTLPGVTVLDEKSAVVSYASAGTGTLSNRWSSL
Sequence of Ubiquitin carboxyl-terminal hydrolase 1 (Homo sapiens) (O94782 whole entry, looked up): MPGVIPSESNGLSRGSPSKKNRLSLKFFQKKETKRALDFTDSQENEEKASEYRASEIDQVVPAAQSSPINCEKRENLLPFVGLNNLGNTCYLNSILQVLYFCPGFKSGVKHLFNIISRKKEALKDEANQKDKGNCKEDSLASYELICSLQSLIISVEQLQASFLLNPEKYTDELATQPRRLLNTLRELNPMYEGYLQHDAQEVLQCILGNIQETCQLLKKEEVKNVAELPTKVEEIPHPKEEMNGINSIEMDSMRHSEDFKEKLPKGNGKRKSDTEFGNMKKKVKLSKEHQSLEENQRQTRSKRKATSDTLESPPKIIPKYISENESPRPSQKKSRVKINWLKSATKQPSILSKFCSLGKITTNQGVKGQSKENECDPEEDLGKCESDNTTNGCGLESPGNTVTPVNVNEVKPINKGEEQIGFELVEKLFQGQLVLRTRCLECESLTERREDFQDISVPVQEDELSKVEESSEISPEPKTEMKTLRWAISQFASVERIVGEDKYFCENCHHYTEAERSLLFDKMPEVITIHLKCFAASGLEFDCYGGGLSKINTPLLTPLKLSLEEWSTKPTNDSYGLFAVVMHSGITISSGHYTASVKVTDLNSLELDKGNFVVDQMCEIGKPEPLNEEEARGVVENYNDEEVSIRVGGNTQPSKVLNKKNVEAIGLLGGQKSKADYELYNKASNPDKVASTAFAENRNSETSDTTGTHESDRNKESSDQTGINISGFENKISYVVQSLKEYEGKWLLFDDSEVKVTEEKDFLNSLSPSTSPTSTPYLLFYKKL
Sequence of Peptidyl-prolyl cis-trans isomerase NIMA-interacting 1 (Homo sapiens) (Q13526 whole entry, looked up): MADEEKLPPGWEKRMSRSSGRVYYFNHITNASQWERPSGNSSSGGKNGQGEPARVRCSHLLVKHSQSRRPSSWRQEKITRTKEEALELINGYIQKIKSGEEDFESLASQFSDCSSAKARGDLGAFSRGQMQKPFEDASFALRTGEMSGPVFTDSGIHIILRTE
Sequence of phosphoglycerate mutase (Leishmania major) (Q4Q090 1-553): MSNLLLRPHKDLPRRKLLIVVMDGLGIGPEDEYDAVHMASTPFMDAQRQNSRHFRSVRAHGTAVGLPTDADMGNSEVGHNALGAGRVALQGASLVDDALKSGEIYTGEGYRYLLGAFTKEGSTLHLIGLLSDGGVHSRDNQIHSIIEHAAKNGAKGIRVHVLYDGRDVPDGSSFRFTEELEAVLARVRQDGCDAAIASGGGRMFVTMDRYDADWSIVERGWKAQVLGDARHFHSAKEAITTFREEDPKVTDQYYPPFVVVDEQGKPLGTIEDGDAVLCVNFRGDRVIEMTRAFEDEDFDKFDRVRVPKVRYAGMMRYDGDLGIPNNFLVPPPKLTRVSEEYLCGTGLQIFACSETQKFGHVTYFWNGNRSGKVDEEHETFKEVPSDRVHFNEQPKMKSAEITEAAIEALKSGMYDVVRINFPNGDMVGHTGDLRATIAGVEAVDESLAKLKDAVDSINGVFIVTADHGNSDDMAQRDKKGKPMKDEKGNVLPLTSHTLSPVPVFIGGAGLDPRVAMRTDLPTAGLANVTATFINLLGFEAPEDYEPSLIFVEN
Sequence of Thyrotropin-releasing hormone receptor (Homo sapiens) (P34981 whole entry, looked up): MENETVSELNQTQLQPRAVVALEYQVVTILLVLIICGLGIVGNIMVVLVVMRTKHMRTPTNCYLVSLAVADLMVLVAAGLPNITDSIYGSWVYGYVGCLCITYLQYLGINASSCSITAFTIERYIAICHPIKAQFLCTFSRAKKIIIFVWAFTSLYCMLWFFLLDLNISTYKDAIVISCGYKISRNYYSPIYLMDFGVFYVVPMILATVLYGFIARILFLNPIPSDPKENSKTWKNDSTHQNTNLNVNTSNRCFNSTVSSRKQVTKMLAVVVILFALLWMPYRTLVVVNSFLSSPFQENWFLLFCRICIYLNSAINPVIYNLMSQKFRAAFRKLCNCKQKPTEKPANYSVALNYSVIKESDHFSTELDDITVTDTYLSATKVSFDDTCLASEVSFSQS

As to `FC(F)(F)c1ccccc1-n1ccnc1`, the activation in [1] was -2.62% (inactive). Moreover, the Potency entry in [2], in [9] and in assay [10] was “inactive” in each case. In assay [2], the viability change was found to be 12.3%. Further, the result in [3], in assay [4], in assay [5], in [6], in [7] and in assay [8] was inactive.

As to `CCc1c(C)[nH]c2c1C(=O)C(CN1CCOCC1)CC2` (stereo not drawn), the activation in [1] is 0.75% (inactive). Further, the Potency result in assay [2], in assay [9], in assay [11] and in [10] was “inactive” throughout. In assay [2], the viability change was found to be 1.73%. Besides, the compound was classed as inactive in assay [3], in assay [4], in [5], in [6], in assay [7] and in [8].

For the compound `CCCCNc1ccc(C(=O)OCCN(C)C)cc1`, the activation in assay [1] was 1.31% (inactive). Further, the Potency entry in assay [2], in assay [9] and in [10] was “inactive” each time. Besides, the viability change in assay [2] was 2.59%. Moreover, the compound was called inactive in [3], in [4], in assay [5], in [6], in assay [7] and in assay [8].

As for `CCCN1C[C@H](CSC)C[C@@H]2c3cccc4[nH]cc(c34)C[C@H]21`, the activation in assay [1] was 1.44% (inactive). In addition, the Potency result in assay [2], in [9], in assay [11] and in [10] was “inactive” in each case. Further, the viability change in assay [2] came out at 2.56%. The compound was called inactive in [3], in assay [4], in assay [5], in [6], in [7] and in assay [8].

On to `CCOC(=O)C1=C(C)NC(C)=C(C(=O)OC)C1c1cccc(Cl)c1Cl` (stereo not drawn), for which the activation in assay [1] was 1.12% (inactive). Moreover, the Potency result in assay [2] is “inactive”. In assay [2], the viability change is -3.98%. Further, the compound was called inactive in assay [3], in assay [4], in [5], in [6], in [7] and in [8].

Turning to `CC(C)(C)NCC(O)c1cc(O)cc(O)c1` (stereo not drawn), in [1], the activation was 0.438% (inactive). Also, the Potency entry in assay [2], in assay [9], in assay [11] and in [10] was “inactive” each time. In addition, the viability change in assay [2] worked out at 2.92%. Besides, the compound was classed as inactive in assay [3], in assay [4], in assay [5], in assay [6], in [7] and in assay [8].

Turning to `CCCN(CCC)CCc1cccc2c1CC(=O)N2`, the activation in [1] was -3.31% (inactive). Further, the Potency result in assay [2] and in assay [10] was “inactive” each time. The viability change in [2] was 1.11%. The compound was called inactive in assay [3], in assay [4], in [5], in assay [6], in assay [7] and in assay [8].

Regarding `CN(C)C(=O)Oc1cccc([N+](C)(C)C)c1`, the activation in assay [1] was 0.625% (inactive). The Potency result in assay [2], in assay [11] and in assay [10] was “inactive” in each case. For the same compound, the viability change in assay [2] amounted to 0.794%. Further, the compound was called inactive in [3], in assay [4], in assay [5], in assay [6], in [7] and in assay [8].

In the case of `CC1=C(C)C(=O)C(CCCCC#CCCCC#CCO)=C(C)C1=O`, the activation in assay [1] is -4.88% (inactive). In addition, in [2], the Potency entry is “inactive”. Also, the viability change in assay [2] stood at 5.77%. The result in assay [3], in assay [4], in assay [5], in assay [6], in assay [7] and in assay [8] was inactive. For the same compound, the Potency in assay [10] was 20 µM (active).

Consider `CCCN(CCC)C(=O)C(CCC(=O)O)NC(=O)c1ccccc1` (stereo not drawn), for which, in [1], the activation was 1.56% (inactive). In addition, the Potency entry in assay [2] and in [10] was “inactive” in each case. For the same compound, in [2], the viability change was -16.1%. Also, the outcome in [3], in assay [4], in assay [5], in assay [6], in assay [7] and in assay [8] was inactive.
